# According to the supplement of paper PMC8728848:
# The sample as a whole holds a higher share of the strongest signals than the screen did.
# B1: MGL6A (Homo sapiens) (protein)
# chain: MTRTYENFQYLENKVKVQGFKNGPLPLQSLLQRLCSGPCHLLLSLGLGLLLLVIICVVGFQNSKFQRDLVTLRTDFSNFTSNTVAEIQALTSQGSSLEETIASLKAEVEGFKQERQAVHSEMLLRVQQLVQDLKKLTCQVATLNNNGEEASTEGTCCPVNWVEHQDSCYWFSHSGMSWAEAEKYCQLKNAHLVVINSREEQNFVQKYLGSAYTWMGLSDPEGAWKWVDGTDYATGFQNWKPGQPDDWQGHGLGGGEDCAHFHPDGRWNDDVCQRPYHWVCEAGLGQTSQESH
# Key:
# Test in all cases: glycan array binding signal (z-score within array); higher = stronger binding
# Details in all cases: glycan notation: IUPAC condensed, linker removed
# Fuc(a1-2)Gal(b1-3)GalNAc = target: Fuc(a1-2)Gal(b1-3)GalNAc
# Procedure, shortened: (§1)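 Glycan array binding is given as a within-array Z-score, which can be read as non-binding when negative. The arrays, 3228 of them, came from the Consortium for Functional Glycomics database and were retained only where the protein sequence was available. Z-scores were averaged across arrays of the same protein sequence at different concentrations or buffers and across linkers.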
# [1] = target: Fuc(a1-2)Gal(b1-4)GlcNAc(b1-6)GalNAc
# Procedure, shortened: as §1
# [2] = target: Fuc(a1-2)Gal(b1-4)[Fuc(a1-3)]GlcNAc(b1-3)GalNAc
# Procedure, shortened: as §1
# Fuc(a1-2)[Gal(a1-3)]Gal = target: Fuc(a1-2)[Gal(a1-3)]Gal
# Procedure, shortened: as §1
# [3] = target: Fuc(a1-2)[Gal(a1-3)]Gal(b1-3)GalNAc
# Procedure, shortened: as §1
# [4] = target: Fuc(a1-2)[Gal(a1-3)]Gal(b1-4)GlcNAc(b1-6)GalNAc
# Procedure, shortened: as §1
# [5] = target: Fuc(a1-2)[GalNAc(a1-3)]Gal(b1-3)GalNAc(a1-3)[Fuc(a1-2)]Gal(b1-4)GlcNAc
# Procedure, shortened: as §1
# [6] = target: Fuc(a1-2)[GalNAc(a1-3)]Gal(b1-4)Glc
# Procedure, shortened: as §1
# [7] = target: Fuc(a1-2)[GalNAc(a1-3)]Gal(b1-4)GlcNAc(b1-2)Man
# Procedure, shortened: as §1
# [8] = target: Fuc(a1-2)[GalNAc(a1-3)]Gal(b1-4)[Fuc(a1-3)]GlcNAc
# Procedure, shortened: as §1
# [9] = target: Fuc(a1-2)[GalNAc(a1-4)]Gal(b1-4)GlcNAc
# Procedure, shortened: as §1
# [10] = target: Fuc(a1-2)[GalNAc(b1-3)]Gal
# Procedure, shortened: as §1
# [11] = target: Fuc(a1-3)[Gal(b1-4)]GlcNAc(b1-2)Man(a1-6)[Gal(b1-4)GlcNAc(b1-2)Man(a1-3)]Man(b1-4)GlcNAc(b1-4)GlcNAc
# Procedure, shortened: as §1
# [12] = target: Gal(a1-3)Gal(b1-3)GlcNAc(b1-6)GalNAc
# Procedure, shortened: as §1
# [13] = target: Gal(a1-3)Gal(b1-3)[Fuc(a1-4)]GlcNAc(b1-2)Man(a1-3)[Gal(a1-3)Gal(b1-3)[Fuc(a1-4)]GlcNAc(b1-2)Man(a1-6)]Man(b1-4)GlcNAc(b1-4)GlcNAc
# Procedure, shortened: as §1
# [14] = target: Gal(a1-3)Gal(b1-4)GlcNAc(b1-2)Man(a1-3)[Gal(a1-3)Gal(b1-4)GlcNAc(b1-2)Man(a1-6)]Man(b1-4)GlcNAc(b1-4)GlcNAc
# Procedure, shortened: as §1
# [15] = target: Gal(a1-3)Gal(b1-4)GlcNAc(b1-6)GalNAc
# Procedure, shortened: as §1
# [16] = target: Gal(a1-4)Gal(b1-4)GlcNAc(b1-2)Man(a1-3)[Gal(a1-4)Gal(b1-4)GlcNAc(b1-2)Man(a1-6)]Man(b1-4)GlcNAc(b1-4)GlcNAc
# Procedure, shortened: as §1
# [17] = target: Gal(b1-3)GlcNAc(b1-6)GalNAc
# Procedure, shortened: as §1
# Gal(b1-4)GlcNAc = target: Gal(b1-4)GlcNAc
# Procedure, shortened: as §1
# [18] = target: Gal(b1-4)GlcNAc(b1-3)Gal(b1-4)Glc
# Procedure, shortened: as §1
# [19] = target: Gal(b1-4)GlcNAc(b1-3)Gal(b1-4)GlcNAc(b1-3)GalNAc
# Procedure, shortened: as §1
# [20] = target: Gal(b1-4)GlcNAc(b1-6)Gal(b1-4)GlcNAc(b1-6)GalNAc
# Procedure, shortened: as §1
# [21] = target: Gal(b1-4)GlcNAc(b1-6)GalNAc
# Procedure, shortened: as §1
# GalNAc(b1-3)Gal = target: GalNAc(b1-3)Gal
# Procedure, shortened: as §1
# [22] = target: GalNAc(b1-3)Gal(a1-6)Gal(b1-4)Glc
# Procedure, shortened: as §1
# [23] = target: GalNAc(b1-4)GlcNAc(b1-3)GalNAc(b1-4)GlcNAc
# Procedure, shortened: as §1
# [24] = target: GlcNAc(a1-4)Gal(b1-3)GlcNAc
# Procedure, shortened: as §1
# [25] = target: GlcNAc(b1-3)Gal(b1-4)GlcNAc(b1-3)Gal(b1-4)GlcNAc
# Procedure, shortened: as §1
# [26] = target: GlcNAc(b1-3)Gal(b1-4)GlcNAc(b1-3)GalNAc
# Procedure, shortened: as §1
# [27] = target: Man(a1-3)[Man(a1-6)]Man(b1-4)GlcNAc(b1-4)GlcNAc
# Procedure, shortened: as §1
# Man(b1-4)GlcNAc = target: Man(b1-4)GlcNAc
# Procedure, shortened: as §1
# [28] = target: Neu5Ac(a2-3)Gal(b1-3)GlcNAc(b1-3)GalNAc
# Procedure, shortened: as §1
# [29] = target: Neu5Ac(a2-3)Gal(b1-3)[GlcNAc(b1-6)]GalNAc
# Procedure, shortened: as §1
# Neu5Ac(a2-3)Gal(b1-4)Glc = target: Neu5Ac(a2-3)Gal(b1-4)Glc
# Procedure, shortened: as §1
# [30] = target: Neu5Ac(a2-3)Gal(b1-4)GlcNAc(b1-3)Gal(b1-3)GlcNAc
# Procedure, shortened: as §1
# [31] = target: Neu5Ac(a2-3)Gal(b1-4)GlcNAc(b1-6)GalNAc
# Procedure, shortened: as §1
# [32] = target: Neu5Ac(a2-3)Gal(b1-4)[Fuc(a1-3)]GlcNAc(b1-6)[Neu5Ac(a2-3)Gal(b1-3)]GalNAc
# Procedure, shortened: as §1
# [33] = target: Neu5Ac(a2-6)Gal(b1-3)GlcNAc(b1-3)[Gal(b1-4)GlcNAc(b1-6)]Gal(b1-4)Glc
# Procedure, shortened: as §1
# [34] = target: Neu5Ac(a2-6)Gal(b1-4)GlcNAc(b1-2)Man
# Procedure, shortened: as §1
# [35] = target: Neu5Ac(a2-8)Neu5Ac(a2-3)[GalNAc(b1-4)]Gal(b1-4)Glc
# Procedure, shortened: as §1
# [36] = target: Neu5Ac(b2-6)Gal(b1-4)GlcNAc
# Procedure, shortened: as §1
# [37] = target: Neu5Gc(a2-3)Gal(b1-3)GlcNAc
# Procedure, shortened: as §1
# [38] = target: Neu5Gc(a2-3)Gal(b1-4)GlcNAc
# Procedure, shortened: as §1
# [39] = target: Neu5Gc(a2-8)Neu5Ac(a2-3)Gal(b1-4)GlcNAc
# Procedure, shortened: as §1
binder,measurement,setting,value
B1,glycan array binding signal (z-score),Fuc(a1-2)Gal(b1-3)GalNAc,-0.261
same,glycan array binding signal (z-score),[1],4.02
same,glycan array binding signal (z-score),[2],-0.238
same,glycan array binding signal (z-score),Fuc(a1-2)[Gal(a1-3)]Gal,-0.261
same,glycan array binding signal (z-score),[3],-0.249
same,glycan array binding signal (z-score),[4],-0.27
same,glycan array binding signal (z-score),[5],0.966
same,glycan array binding signal (z-score),[6],0.534
same,glycan array binding signal (z-score),[7],-0.017
same,glycan array binding signal (z-score),[8],-0.22
same,glycan array binding signal (z-score),[9],4.68
same,glycan array binding signal (z-score),[10],4.73
same,glycan array binding signal (z-score),[11],1.06
same,glycan array binding signal (z-score),[12],4.29
same,glycan array binding signal (z-score),[13],-0.221
same,glycan array binding signal (z-score),[14],-0.225
same,glycan array binding signal (z-score),[15],4.16
same,glycan array binding signal (z-score),[16],-0.244
same,glycan array binding signal (z-score),[17],3.91
same,glycan array binding signal (z-score),Gal(b1-4)GlcNAc,-0.075
same,glycan array binding signal (z-score),[18],-0.284
same,glycan array binding signal (z-score),[19],-0.303
same,glycan array binding signal (z-score),[20],-0.256
same,glycan array binding signal (z-score),[21],4.67
same,glycan array binding signal (z-score),GalNAc(b1-3)Gal,4.13
same,glycan array binding signal (z-score),[22],4.47
same,glycan array binding signal (z-score),[23],3.79
same,glycan array binding signal (z-score),[24],-0.306
same,glycan array binding signal (z-score),[25],0.5
same,glycan array binding signal (z-score),[26],-0.327
same,glycan array binding signal (z-score),[27],-0.224
same,glycan array binding signal (z-score),Man(b1-4)GlcNAc,-0.258
same,glycan array binding signal (z-score),[28],-0.273
same,glycan array binding signal (z-score),[29],-1.57
same,glycan array binding signal (z-score),Neu5Ac(a2-3)Gal(b1-4)Glc,-0.45
same,glycan array binding signal (z-score),[30],-0.277
same,glycan array binding signal (z-score),[31],3.89
same,glycan array binding signal (z-score),[32],-0.153
same,glycan array binding signal (z-score),[33],-0.259
same,glycan array binding signal (z-score),[34],-0.302
same,glycan array binding signal (z-score),[35],2.18
same,glycan array binding signal (z-score),[36],-0.277
same,glycan array binding signal (z-score),[37],-0.256
same,glycan array binding signal (z-score),[38],-0.228
same,glycan array binding signal (z-score),[39],-0.273
